Measurements published in the supplement of paper PMC4466140.

target: AgAbp1; assay: SPOT peptide array binding signal intensity (averaged, normalized) (arbitrary units (background-subtracted, floor 0; scale differs between SH3 domains)); higher = stronger binding of the SH3 domain to the peptide
In short: (§1)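 Detection of bound protein relied on anti-GST antibody, an HRP anti-mouse secondary and luminol, with imaging and quantification in Genespotter. The bound protein was GST-fused SH3 domains from four yeast species, incubated at 10 μg/ml overnight at 4°C in TBS-based blocking buffer on cellulose membranes carrying synthetic 15-mer peptides with cysteines replaced by serines. Binding signal is normalized, background-subtracted spot intensity averaged over replicates, in arbitrary units that differ between domains.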

Q: For RKQRSIPLSPIVPES, which “SPOT peptide array binding signal intensity” value is on record?
A: Its value is 7.

target: AgBbc1; assay: as above
In short: as §1

Q: For RKQRSIPLSPIVPES, which “SPOT peptide array binding signal intensity” value is on record?
A: Its value is 17.

target: AgBem1-D1; assay: as above
In short: as §1

Q: RKQRSIPLSPIVPES was tested. Which “SPOT peptide array binding signal intensity” value did it give?
A: Its value is 77.

target: AgBzz1-D1; assay: as above
In short: as §1

Q: With RKQRSIPLSPIVPES as the binder, how does the “SPOT peptide array binding signal intensity” value read?
A: The value was 15.5.

target: AgBzz1-D2; assay: as above
In short: as §1

Q: RKQRSIPLSPIVPES was tested. Which “SPOT peptide array binding signal intensity” value did it give?
A: The value was 32.

target: AgCyk3; assay: as above
In short: as §1

Q: How did the “SPOT peptide array binding signal intensity” value turn out when RKQRSIPLSPIVPES was run?
A: The value was 2.

target: AgFus1; assay: as above
In short: as §1

Q: With RKQRSIPLSPIVPES as the binder, how does the “SPOT peptide array binding signal intensity” value read?
A: Its value is 104.

target: AgHof1; assay: as above
In short: as §1

Q: For RKQRSIPLSPIVPES, which “SPOT peptide array binding signal intensity” value is on record?
A: Its value is 35.5.

target: AgHse1; assay: as above
In short: as §1

Q: Which “SPOT peptide array binding signal intensity” value does the source give for RKQRSIPLSPIVPES here?
A: Its value is 375.

target: AgLsb1; assay: as above
In short: as §1

Q: With RKQRSIPLSPIVPES as the binder, how does the “SPOT peptide array binding signal intensity” value read?
A: Its value is 1.5.

target: AgLsb4; assay: as above
In short: as §1

Q: For RKQRSIPLSPIVPES, which “SPOT peptide array binding signal intensity” value is on record?
A: The value was 45.5.

target: AgMyo5; assay: as above
In short: as §1

Q: For RKQRSIPLSPIVPES, which “SPOT peptide array binding signal intensity” value is on record?
A: Its value is 0.25.

target: AgNbp2; assay: as above
In short: as §1

Q: For RKQRSIPLSPIVPES, which “SPOT peptide array binding signal intensity” value is on record?
A: Its value is 59.

target: AgRvs167; assay: as above
In short: as §1

Q: For RKQRSIPLSPIVPES, which “SPOT peptide array binding signal intensity” value is on record?
A: The value was 3.33.

target: AgSho1; assay: as above
In short: as §1

Q: For RKQRSIPLSPIVPES, which “SPOT peptide array binding signal intensity” value is on record?
A: The value was 13.

target: AgSla1-D1-D2; assay: as above
In short: as §1

Q: With RKQRSIPLSPIVPES as the binder, how does the “SPOT peptide array binding signal intensity” value read?
A: The value was at most 0.

target: AgSla1-D3; assay: as above
In short: as §1

Q: For RKQRSIPLSPIVPES, which “SPOT peptide array binding signal intensity” value is on record?
A: The value was 3.

target: CaAbp1-D1; assay: as above
In short: as §1

Q: For RKQRSIPLSPIVPES, which “SPOT peptide array binding signal intensity” value is on record?
A: The value was 236.

target: CaAbp1-D2; assay: as above
In short: as §1

Q: With RKQRSIPLSPIVPES as the binder, how does the “SPOT peptide array binding signal intensity” value read?
A: Its value is 98.5.

target: CaBbc1; assay: as above
In short: as §1

Q: For RKQRSIPLSPIVPES, which “SPOT peptide array binding signal intensity” value is on record?
A: The value was 175.

target: CaBem1-D1; assay: as above
In short: as §1

Q: Which “SPOT peptide array binding signal intensity” value does the source give for RKQRSIPLSPIVPES here?
A: Its value is 13.

target: CaBzz1-D1; assay: as above
In short: as §1

Q: RKQRSIPLSPIVPES was tested. Which “SPOT peptide array binding signal intensity” value did it give?
A: Its value is 58.

target: CaBzz1-D2; assay: as above
In short: as §1

Q: Which “SPOT peptide array binding signal intensity” value does the source give for RKQRSIPLSPIVPES here?
A: Its value is 136.

target: CaCyk3; assay: as above
In short: as §1

Q: For RKQRSIPLSPIVPES, which “SPOT peptide array binding signal intensity” value is on record?
A: The value was 48.

target: CaFus1; assay: as above
In short: as §1

Q: Which “SPOT peptide array binding signal intensity” value does the source give for RKQRSIPLSPIVPES here?
A: Its value is 368.

target: CaHof1; assay: as above
In short: as §1

Q: RKQRSIPLSPIVPES was tested. Which “SPOT peptide array binding signal intensity” value did it give?
A: The value was 0.25.

target: CaHse1; assay: as above
In short: as §1

Q: RKQRSIPLSPIVPES was tested. Which “SPOT peptide array binding signal intensity” value did it give?
A: Its value is 12.2.

target: CaLsb1; assay: as above
In short: as §1

Q: RKQRSIPLSPIVPES was tested. Which “SPOT peptide array binding signal intensity” value did it give?
A: The value was 0.5.

target: CaLsb4; assay: as above
In short: as §1

Q: RKQRSIPLSPIVPES was tested. Which “SPOT peptide array binding signal intensity” value did it give?
A: The value was 64.

target: CaMyo5; assay: as above
In short: as §1

Q: How did the “SPOT peptide array binding signal intensity” value turn out when RKQRSIPLSPIVPES was run?
A: The value was 3.5.

target: CaNbp2; assay: as above
In short: as §1

Q: Which “SPOT peptide array binding signal intensity” value does the source give for RKQRSIPLSPIVPES here?
A: The value was 297.

target: CaRvs167; assay: as above
In short: as §1

Q: Which “SPOT peptide array binding signal intensity” value does the source give for RKQRSIPLSPIVPES here?
A: Its value is 5.17.

target: CaRvs167-3; assay: as above
In short: as §1

Q: For RKQRSIPLSPIVPES, which “SPOT peptide array binding signal intensity” value is on record?
A: The value was 1.25.

target: CaSho1; assay: as above
In short: as §1

Q: With RKQRSIPLSPIVPES as the binder, how does the “SPOT peptide array binding signal intensity” value read?
A: Its value is 83.

target: CaSla1-D1-D2; assay: as above
In short: as §1

Q: Which “SPOT peptide array binding signal intensity” value does the source give for RKQRSIPLSPIVPES here?
A: The value was 15.

target: CaSla1-D3; assay: as above
In short: as §1

Q: With RKQRSIPLSPIVPES as the binder, how does the “SPOT peptide array binding signal intensity” value read?
A: The value was at most 0.

target: ScAbp1; assay: as above
In short: as §1

Q: With RKQRSIPLSPIVPES as the binder, how does the “SPOT peptide array binding signal intensity” value read?
A: Its value is 11.
